Test results taken from PubChem BioAssay AID743286 (National Center for Advancing Translational Sciences (NCATS), 2014).
Among all 1,100 compounds or so, about 340 (31%) were called active. Inconclusive results (about 40%) are left out. Only a sample is shown. A number with no mark means an inactive call. Calls come from the whole dose curve; as a rule, active = well fitted inhibition curve with a large enough effect; inconclusive = small, poorly fitted or top-dose-only effect; inactive = flat fitted curve, though single readings scatter.

biological target: Phosphatidylinositol 5-phosphate 4-kinase type-2 alpha (Homo sapiens) (UniProt P48426); assay: qHTS for Inhibitors of PI5P4K: Confirmation in Primary Assay; details: PI5P4Kalpha enzyme, ADP-Glo luminescence, 60 min; series mostly up to 76.9 µM; activity change, negative = inhibition: at the top concentration; note: nearly all actives have a fitted effect of over 65% in size
Sequence (P48426 whole entry, looked up, canonical isoform): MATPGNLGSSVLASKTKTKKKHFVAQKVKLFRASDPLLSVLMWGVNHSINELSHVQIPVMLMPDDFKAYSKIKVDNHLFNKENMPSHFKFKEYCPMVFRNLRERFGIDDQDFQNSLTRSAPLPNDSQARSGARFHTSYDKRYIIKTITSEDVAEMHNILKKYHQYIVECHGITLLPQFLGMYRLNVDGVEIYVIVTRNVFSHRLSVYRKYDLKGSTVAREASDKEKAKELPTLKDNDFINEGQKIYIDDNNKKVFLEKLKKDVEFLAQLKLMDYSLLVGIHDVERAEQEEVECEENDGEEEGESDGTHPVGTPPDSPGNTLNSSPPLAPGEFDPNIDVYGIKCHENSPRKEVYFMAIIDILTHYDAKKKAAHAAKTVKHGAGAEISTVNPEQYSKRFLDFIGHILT
Description: In addition to finding PI5P, we discovered the type II phosphatidylinositol 5-phosphate 4-kinase (PI5P4K) family (alpha, beta, gamma isoforms) that catalyze the conversion of PI5P to PI(4,5)P2. Alternatively, PI(4,5)P2 can also be synthesized through phosphatidylinositol-4-phosphate (PI4P) by the type I phosphatidylinositol 4-phosphate 5-kinases (PI4P5K). These PI5P4K enzymes therefore represent one way by which cells can regulate endogenous PI5P levels and play important roles in insulin signaling and in stress responses. […] A qHTS PI5P4K-alpha ADP-Glo assay was developed to identify specific modulators of human PI5P4K, phosphatidylinositol-5-phosphate 4-kinase (Type II PIPK). This assay was screened against the MLSMR containing ~400,000 small molecules (PubChem AID 652105). To confirm that the hits were not interacting with the detection enzyme system, a 1536-well counterscreen against the ADP-Glo kit (Promega) was utilized, as described in Davis et al., 2013 [1]. Davis et al., PLoS One. 2013;8(1):e54127. NIH Chemical Genomics Center [NCGC] NIH Molecular Libraries Probe Centers Network [MLPCN] MLPCN Grant: MH096575 Assay Submitter (PI): Atsuo Sasaki, Beth Israel Deaconess Medical Center
2 microL of PI5P4Kalpha/substrate buffer (columns 1-2, 5-48) are dispensed into Greiner white solid bottom 1536-well assay plates; column 3 receives only PI5P4Kalpha buffer as 0x substrate controls; column 4 receives only substrate buffer as 0x PI5P4Kalpha controls. Final assay buffer consists of 0.038 M HEPES pH 7.4, 0.28 mM EGTA, 0.1% CHAPS, and 5% DMSO (final concentration). Compounds are then transferred via Kalypsys pin tool equipped with 1536-pin array (10 nL slotted pins, V&P Scientific, San Diego, CA). Following addition of compound, 1 microL of ATP (5 microM final concentration, all columns) is added to initiate the reaction. ATP is diluted in an assay buffer consisting of 0.02 M HEPES pH 7.4, 60 mM MgCl2, 15 microM ATP, and 0.1% CHAPS. The plates are then incubated at room temperature for 60 minutes. ADP-Glo reagent 1 is added (2 microL) and plates incubated for 45 minutes, before ADP-Glo reagent 2 (4 microL) is added and plates incubated for 30 minutes. They are then transferred to a ViewLux high-throughput CCD imager (PerkinElmer) wherein single end-point measurements of luminescence are acquired using a clear filter.
% is set by controls: 0 for no effect and ±100 for the full control effect; potency is the fitted concentration of half-maximal effect.

SMILES	activity change, negative = inhibition [%]	Potency
CC(C)OC(=O)c1c(NS(=O)(=O)c2ccccc2)sc2c1CCCC2	1.37	–
CC(Oc1ccc(F)cc1)C(=O)N1CCN(c2ncccn2)CC1 (configuration not stated)	0.356	–
CS(=O)(=O)c1ccc(C(=O)Nc2nc(-c3ccco3)c(-c3ccco3)s2)cc1	-27.4	–
N#Cc1c(SCC(=O)Nc2nccs2)sc2c(O)cc(=O)[nH]c12	–	15.8 µM (active)
COc1cc(=O)[nH]c(=O)n1C(=O)Cc1ccccc1	0.157	–
CC1Cc2ccccc2N1C(=O)COC(=O)CCc1nc2ccccc2c(=O)[nH]1 (configuration not stated)	-11.1	–
COc1ccccc1N(CC(=O)N1CCC(C(N)=O)CC1)S(=O)(=O)c1ccccc1	-7.71	–
O=C(NC(c1ccc(Cl)cc1)c1cc(Cl)c2cccnc2c1O)c1cccnc1 (configuration not stated)	–	22.4 µM (active)
CN1CCN(C(c2ccccc2)c2ccc(Cl)cc2)CC1 (configuration not stated)	-13.3	–
O=C(CSc1nc2[nH]c(=O)cc(O)c2s1)Nc1ccc(Cl)c(C(F)(F)F)c1	-29.7	–
Cc1ccc(C)c(OC(C)C(=O)Nc2ccc(S(=O)(=O)Nc3nccs3)cc2)c1 (configuration not stated)	-10.6	–
COc1ccc(NC(=O)CN(C)C(=O)c2cc(-c3ccco3)nc3ccccc23)cc1	–	5.01 µM (active)
CN(C)C(=O)c1ccc(NC(=O)COC(=O)C2=COCCO2)cc1	-3.35	–
O=C(CN1CCN(c2ccccc2F)CC1)NCc1ccccc1	0.884	–
CCOC(=O)c1nnn(-c2ccccc2)c1C	-6.41	–
CCc1nnc(NC(=O)c2cc(-c3ccc(C)o3)nc3ccccc23)s1	-23.9	–
COc1ccccc1Cc1c(-c2ccco2)nc2c(C)cc(Br)cn12	-11.9	–
O=C(CSC1=NCCS1)NCc1ccco1	-2.33	–
CCOC(=O)Nc1ccc2c(CNC(C)c3ccccc3OC)cc(=O)oc2c1 (configuration not stated)	-1.24	–
COc1ccc(CN2CCC(=O)N([C@H](CO)CC(C)C)CC2)cc1OC	-0.623	–
CCOc1ccc(NC(=O)N2CCC(n3nnc4ccccc43)CC2)cc1	1.23	–
N#CC1=C2SCN(c3ccccc3)CN2C(=O)CC1c1ccccc1Cl (configuration not stated)	–	25.1 µM (active)
Cc1cc(NC(=O)CSc2cn(CCNC(=O)c3ccccc3)c3ccccc23)no1	–	14.1 µM (active)
OCCCNc1nccc(-c2cc(Nc3cccc(Cl)c3)ncn2)n1	–	14.1 µM (active)
COc1cc(NC2=Nc3cccc4cccc2c34)cc(OC)c1OC	-1.43	–
Cc1cc(NC(=O)CSc2sc3c(O)cc(=O)[nH]c3c2C#N)ccc1Br	–	8.91 µM (active)
Cc1ccc(CNC(=O)CCS(=O)(=O)c2ccc(Cl)cc2)cc1	1.11	–
